# What was measured:
# Assay in all cases: DAPPL (digital affinity profiling via proximity ligation, sequencing); 10 mM Tris-HCl pH 7.5, 50 mM NaCl, 1 mM DTT, 4% glycerol, room temperature, 30 min; GST-TFs on glutathione beads, 16-mer random dsDNA library, 0.1% formaldehyde crosslink after washing; high values mean tight binding
# Details in all cases: protein: recombinant; tags: N-terminal GST; dsDNA, one strand shown
# FLI1 = molecular target: T1, FLI1 (Homo sapiens, UniProt Q01543 1-452)
# T1 sequence: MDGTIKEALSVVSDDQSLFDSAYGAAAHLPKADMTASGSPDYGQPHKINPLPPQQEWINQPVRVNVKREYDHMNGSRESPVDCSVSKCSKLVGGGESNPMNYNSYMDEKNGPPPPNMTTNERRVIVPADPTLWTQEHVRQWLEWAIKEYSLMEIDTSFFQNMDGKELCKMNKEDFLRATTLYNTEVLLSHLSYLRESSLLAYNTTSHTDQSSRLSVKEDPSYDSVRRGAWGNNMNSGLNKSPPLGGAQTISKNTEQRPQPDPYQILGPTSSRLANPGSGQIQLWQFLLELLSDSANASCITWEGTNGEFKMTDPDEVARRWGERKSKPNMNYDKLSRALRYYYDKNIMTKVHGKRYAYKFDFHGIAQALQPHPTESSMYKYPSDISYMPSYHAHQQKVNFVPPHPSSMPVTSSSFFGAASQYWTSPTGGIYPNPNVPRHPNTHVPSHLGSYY
# In short: (§1)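 Human transcription factors fused to GST were expressed in yeast, captured on glutathione beads, given DNA barcodes and pooled with a GST-only negative control. Pools were incubated with 200 nmole of a 16-mer random double-stranded DNA library in Tris/NaCl/DTT/glycerol buffer at room temperature for 30 min. They were then washed, crosslinked with 0.1% formaldehyde, proximity-ligated (BsaI/T4 ligase, 1 h, 37 °C), PCR-amplified and sequenced on an Illumina NextSeq500. Binding signal is each 6-mer's read frequency for a factor divided by its frequency for the GST control.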
# ELK1 = molecular target: T2, ELK1 (Homo sapiens, UniProt P19419 1-428)
# T2 sequence: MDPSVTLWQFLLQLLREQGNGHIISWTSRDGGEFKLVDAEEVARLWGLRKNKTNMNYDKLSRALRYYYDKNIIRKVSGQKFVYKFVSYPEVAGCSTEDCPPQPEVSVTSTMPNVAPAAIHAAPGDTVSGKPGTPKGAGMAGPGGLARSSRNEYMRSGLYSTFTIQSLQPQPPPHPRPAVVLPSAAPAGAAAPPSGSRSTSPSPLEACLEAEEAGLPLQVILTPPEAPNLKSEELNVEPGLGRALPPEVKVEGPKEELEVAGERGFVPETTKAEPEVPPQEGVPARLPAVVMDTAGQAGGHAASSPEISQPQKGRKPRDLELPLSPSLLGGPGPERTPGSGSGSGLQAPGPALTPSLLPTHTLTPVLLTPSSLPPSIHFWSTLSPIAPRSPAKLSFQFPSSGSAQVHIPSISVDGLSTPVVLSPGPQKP
# In short: as §1
# GABPA = molecular target: T3, GABPA (Homo sapiens, UniProt Q06546 1-454)
# T3 sequence: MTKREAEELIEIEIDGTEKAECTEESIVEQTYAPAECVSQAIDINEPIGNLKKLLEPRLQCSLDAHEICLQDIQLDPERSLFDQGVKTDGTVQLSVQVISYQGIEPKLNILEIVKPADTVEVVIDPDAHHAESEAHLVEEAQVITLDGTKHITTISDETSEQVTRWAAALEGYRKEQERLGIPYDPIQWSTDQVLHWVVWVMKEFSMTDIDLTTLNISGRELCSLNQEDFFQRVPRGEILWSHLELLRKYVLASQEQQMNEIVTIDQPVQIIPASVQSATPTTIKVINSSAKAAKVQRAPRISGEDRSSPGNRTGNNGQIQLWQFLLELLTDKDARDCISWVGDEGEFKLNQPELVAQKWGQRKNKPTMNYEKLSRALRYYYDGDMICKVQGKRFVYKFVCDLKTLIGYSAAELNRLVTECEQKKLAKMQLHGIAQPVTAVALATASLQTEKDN
# In short: as §1
# ELF1 = ELF1 (Homo sapiens, UniProt P32519 1-619)
# In short: as §1
# EHF = molecular target: T4, EHF (Homo sapiens, UniProt Q9NZC4 1-300)
# T4 sequence: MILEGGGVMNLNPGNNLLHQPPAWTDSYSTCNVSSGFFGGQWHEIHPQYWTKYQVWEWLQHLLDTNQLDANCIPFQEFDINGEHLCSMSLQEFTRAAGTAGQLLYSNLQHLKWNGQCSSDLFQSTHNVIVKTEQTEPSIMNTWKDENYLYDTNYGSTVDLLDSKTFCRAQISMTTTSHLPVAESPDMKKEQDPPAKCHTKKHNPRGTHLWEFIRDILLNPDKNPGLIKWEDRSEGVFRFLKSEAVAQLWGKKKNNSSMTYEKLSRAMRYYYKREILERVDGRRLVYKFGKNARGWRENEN
# In short: as §1
# SPIB = SPIB (Homo sapiens, UniProt Q01892 1-262)
# In short: as §1
# SPIC = molecular target: T5, SPIC (Homo sapiens, UniProt Q8N5J4 1-248)
# T5 sequence: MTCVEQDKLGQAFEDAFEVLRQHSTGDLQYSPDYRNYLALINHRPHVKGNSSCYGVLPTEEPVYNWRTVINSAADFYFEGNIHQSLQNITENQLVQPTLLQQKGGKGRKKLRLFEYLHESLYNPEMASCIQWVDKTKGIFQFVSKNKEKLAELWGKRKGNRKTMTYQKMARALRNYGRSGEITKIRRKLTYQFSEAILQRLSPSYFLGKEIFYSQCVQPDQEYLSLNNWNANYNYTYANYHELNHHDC
# In short: as §1
# ELF4 = ELF4 (Homo sapiens, UniProt Q99607 1-663)
# In short: as §1
# ELK4 = molecular target: T6, ELK4 (Homo sapiens, UniProt P28324-2 1-405)
# T6 sequence: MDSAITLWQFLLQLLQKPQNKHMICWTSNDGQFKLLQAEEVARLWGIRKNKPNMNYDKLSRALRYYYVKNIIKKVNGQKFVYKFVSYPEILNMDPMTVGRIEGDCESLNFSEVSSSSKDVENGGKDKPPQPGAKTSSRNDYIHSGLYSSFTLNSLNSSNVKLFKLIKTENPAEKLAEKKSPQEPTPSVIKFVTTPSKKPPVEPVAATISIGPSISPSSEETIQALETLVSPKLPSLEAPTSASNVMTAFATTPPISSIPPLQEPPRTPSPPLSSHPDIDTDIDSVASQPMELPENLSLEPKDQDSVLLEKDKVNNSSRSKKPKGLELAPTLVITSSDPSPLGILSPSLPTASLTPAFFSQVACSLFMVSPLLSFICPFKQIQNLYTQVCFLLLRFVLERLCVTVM
# In short: as §1
# ETV2 = molecular target: T7, ETV2 (Homo sapiens, UniProt O00321 1-342)
# T7 sequence: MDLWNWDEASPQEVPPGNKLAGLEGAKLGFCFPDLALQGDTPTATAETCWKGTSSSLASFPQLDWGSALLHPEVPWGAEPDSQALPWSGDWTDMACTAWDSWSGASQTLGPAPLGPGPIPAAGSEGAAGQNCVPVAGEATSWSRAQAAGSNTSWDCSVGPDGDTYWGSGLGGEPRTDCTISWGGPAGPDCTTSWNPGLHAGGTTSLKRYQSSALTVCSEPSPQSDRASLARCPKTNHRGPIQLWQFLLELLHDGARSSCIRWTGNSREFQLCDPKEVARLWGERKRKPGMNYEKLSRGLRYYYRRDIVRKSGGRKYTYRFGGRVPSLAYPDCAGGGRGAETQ
# In short: as §1
# ERF = molecular target: T8, ERF (Homo sapiens, UniProt P50548 1-548)
# T8 sequence: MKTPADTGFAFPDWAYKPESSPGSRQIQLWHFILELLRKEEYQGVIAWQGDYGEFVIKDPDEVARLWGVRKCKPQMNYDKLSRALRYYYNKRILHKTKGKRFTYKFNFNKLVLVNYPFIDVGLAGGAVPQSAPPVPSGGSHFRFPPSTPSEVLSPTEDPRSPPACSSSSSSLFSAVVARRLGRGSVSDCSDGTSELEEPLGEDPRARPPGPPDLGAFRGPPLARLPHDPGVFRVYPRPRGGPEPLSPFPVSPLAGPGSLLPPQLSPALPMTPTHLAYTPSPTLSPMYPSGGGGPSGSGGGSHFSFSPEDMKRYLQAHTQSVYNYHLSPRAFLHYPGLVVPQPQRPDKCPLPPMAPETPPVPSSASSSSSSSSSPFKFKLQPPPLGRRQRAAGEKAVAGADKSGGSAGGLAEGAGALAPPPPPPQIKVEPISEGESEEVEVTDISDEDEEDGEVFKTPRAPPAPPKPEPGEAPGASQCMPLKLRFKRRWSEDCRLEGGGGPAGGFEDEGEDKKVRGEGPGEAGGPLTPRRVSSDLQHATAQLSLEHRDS
# In short: as §1
# ETV3L = molecular target: T9, ETV3L (Homo sapiens, UniProt Q6ZN32 1-361)
# T9 sequence: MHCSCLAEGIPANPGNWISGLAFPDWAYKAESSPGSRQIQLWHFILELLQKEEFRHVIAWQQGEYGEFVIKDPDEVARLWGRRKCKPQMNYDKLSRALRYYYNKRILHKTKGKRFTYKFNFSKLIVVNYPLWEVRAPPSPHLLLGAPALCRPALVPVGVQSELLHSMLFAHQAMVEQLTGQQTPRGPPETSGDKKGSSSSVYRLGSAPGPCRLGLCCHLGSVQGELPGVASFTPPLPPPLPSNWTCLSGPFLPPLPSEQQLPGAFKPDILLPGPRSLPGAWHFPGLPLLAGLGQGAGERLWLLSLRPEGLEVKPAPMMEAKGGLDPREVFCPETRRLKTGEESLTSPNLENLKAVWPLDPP
# In short: as §1
# ETS2 = molecular target: T10, ETS2 (Homo sapiens, UniProt P15036 1-469)
# T10 sequence: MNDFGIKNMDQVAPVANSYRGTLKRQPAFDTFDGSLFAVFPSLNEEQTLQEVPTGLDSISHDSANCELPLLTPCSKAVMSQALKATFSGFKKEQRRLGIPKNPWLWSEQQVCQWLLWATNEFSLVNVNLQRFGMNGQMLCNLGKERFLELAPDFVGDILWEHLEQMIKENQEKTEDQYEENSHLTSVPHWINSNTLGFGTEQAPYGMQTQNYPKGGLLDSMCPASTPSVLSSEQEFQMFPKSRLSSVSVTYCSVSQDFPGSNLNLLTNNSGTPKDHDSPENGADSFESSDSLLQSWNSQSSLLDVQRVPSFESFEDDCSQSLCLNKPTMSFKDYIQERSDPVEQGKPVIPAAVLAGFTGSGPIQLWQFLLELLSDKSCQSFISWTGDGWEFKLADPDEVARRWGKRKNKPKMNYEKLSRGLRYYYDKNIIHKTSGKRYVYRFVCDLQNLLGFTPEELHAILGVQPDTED
# In short: as §1
# ETV6 = ETV6 (Homo sapiens, UniProt P41212 1-452)
# In short: as §1
# ETV6, sequence (P41212 whole entry): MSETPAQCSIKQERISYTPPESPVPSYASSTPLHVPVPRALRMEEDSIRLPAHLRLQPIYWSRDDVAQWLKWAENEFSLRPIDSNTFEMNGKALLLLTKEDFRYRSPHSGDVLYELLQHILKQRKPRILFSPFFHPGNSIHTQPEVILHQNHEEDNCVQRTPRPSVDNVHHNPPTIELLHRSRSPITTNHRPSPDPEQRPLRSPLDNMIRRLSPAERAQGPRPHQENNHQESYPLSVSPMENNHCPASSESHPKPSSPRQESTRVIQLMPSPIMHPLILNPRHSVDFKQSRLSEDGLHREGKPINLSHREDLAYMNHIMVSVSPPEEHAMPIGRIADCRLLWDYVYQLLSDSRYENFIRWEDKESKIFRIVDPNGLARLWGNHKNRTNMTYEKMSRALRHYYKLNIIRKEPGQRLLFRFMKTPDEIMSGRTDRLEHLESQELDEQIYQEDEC
# ELF1, sequence (P32519 whole entry): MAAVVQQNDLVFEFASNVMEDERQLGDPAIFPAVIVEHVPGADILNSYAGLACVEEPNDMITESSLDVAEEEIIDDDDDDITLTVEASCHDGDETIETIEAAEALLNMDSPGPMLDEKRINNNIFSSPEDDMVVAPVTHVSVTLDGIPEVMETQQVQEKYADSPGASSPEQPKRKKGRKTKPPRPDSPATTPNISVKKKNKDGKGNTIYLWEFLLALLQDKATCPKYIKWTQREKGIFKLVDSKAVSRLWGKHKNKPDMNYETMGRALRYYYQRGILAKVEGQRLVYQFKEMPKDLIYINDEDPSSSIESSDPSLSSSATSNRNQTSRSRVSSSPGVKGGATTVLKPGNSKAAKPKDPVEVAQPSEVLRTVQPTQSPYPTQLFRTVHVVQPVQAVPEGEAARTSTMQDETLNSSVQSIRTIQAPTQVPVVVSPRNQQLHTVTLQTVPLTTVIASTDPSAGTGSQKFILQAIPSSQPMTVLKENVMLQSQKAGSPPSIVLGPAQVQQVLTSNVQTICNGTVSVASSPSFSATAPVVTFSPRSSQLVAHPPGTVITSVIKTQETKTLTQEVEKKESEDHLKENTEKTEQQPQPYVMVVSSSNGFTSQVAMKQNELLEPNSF
# SPIB, sequence (Q01892 whole entry): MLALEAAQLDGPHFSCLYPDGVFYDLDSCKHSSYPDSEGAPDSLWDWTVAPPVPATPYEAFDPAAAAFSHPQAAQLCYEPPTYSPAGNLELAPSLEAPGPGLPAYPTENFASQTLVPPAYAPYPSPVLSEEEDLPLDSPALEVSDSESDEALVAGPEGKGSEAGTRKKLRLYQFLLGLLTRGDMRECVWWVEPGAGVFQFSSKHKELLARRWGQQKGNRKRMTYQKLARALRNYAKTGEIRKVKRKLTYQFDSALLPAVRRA
# ELF4, sequence (Q99607 whole entry): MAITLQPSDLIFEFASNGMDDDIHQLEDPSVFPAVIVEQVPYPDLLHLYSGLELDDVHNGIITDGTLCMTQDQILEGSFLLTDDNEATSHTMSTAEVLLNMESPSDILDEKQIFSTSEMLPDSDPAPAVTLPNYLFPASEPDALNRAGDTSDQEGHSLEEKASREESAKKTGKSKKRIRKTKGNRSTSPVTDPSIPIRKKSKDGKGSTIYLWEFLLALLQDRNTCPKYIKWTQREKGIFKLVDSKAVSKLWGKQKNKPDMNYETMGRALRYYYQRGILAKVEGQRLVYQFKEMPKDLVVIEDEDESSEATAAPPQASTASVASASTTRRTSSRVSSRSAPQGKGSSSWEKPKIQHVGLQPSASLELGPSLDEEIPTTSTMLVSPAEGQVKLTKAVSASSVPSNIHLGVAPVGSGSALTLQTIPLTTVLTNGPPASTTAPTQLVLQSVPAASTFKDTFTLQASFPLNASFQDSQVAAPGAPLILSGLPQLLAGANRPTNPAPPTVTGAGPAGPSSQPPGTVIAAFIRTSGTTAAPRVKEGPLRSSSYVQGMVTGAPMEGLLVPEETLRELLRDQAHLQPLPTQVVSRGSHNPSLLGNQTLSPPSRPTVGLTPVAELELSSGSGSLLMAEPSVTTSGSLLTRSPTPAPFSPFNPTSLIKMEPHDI
sequence,measurement,setting,value
GCTGCA,binding signal,FLI1,"1.09 fold enrichment (6-mer frequency, TF over GST control)"
same,binding signal,ELK1,"1.07 fold enrichment (6-mer frequency, TF over GST control)"
same,binding signal,GABPA,"1.05 fold enrichment (6-mer frequency, TF over GST control)"
same,binding signal,ELF1,"1.05 fold enrichment (6-mer frequency, TF over GST control)"
same,binding signal,EHF,"1.08 fold enrichment (6-mer frequency, TF over GST control)"
same,binding signal,SPIB,"1.07 fold enrichment (6-mer frequency, TF over GST control)"
same,binding signal,SPIC,"1.09 fold enrichment (6-mer frequency, TF over GST control)"
same,binding signal,ELF4,"1.05 fold enrichment (6-mer frequency, TF over GST control)"
same,binding signal,ELK4,"1.08 fold enrichment (6-mer frequency, TF over GST control)"
same,binding signal,ETV2,"1.01 fold enrichment (6-mer frequency, TF over GST control)"
same,binding signal,ERF,"1.2 fold enrichment (6-mer frequency, TF over GST control)"
same,binding signal,ETV3L,"1.11 fold enrichment (6-mer frequency, TF over GST control)"
same,binding signal,ETS2,"1.07 fold enrichment (6-mer frequency, TF over GST control)"
same,binding signal,ETV6,"1 fold enrichment (6-mer frequency, TF over GST control)"
